In all, about 48,000 compounds went through this assay and about 13,000 (27%) showed an effect of 50% or more. The list shows a part of the results.

This test deals with Wolbachia pipientis. Description: Anti-Wolbachia Cell-Based Screen. The format is functional. Also noted: scale not given: in the data most compounds retested in dose-response had high values. The note with it: 5 µM.
As for `Nc1cc(C(=O)NCC2CCN(Cc3ccncc3F)C2)ccn1` (configuration not stated), the “Percent Effect” value is given as -104.6%.

With `COCCc1noc(CN2CCCC(Cn3nc(C)nc3C)C2)n1` (configuration not stated), the “Percent Effect” value is 0.4033%. The same measure for `Cc1cnc(CN2CCN(C(C)c3nc(C4CC4)no3)CC2)cn1` (configuration not stated): 13.95%. For `O=C(CCOc1ccccc1F)N1CCOCC1`, the “Percent Effect” value is on record as 105.4%. For `CCN(CC)C1(Cc2cc(-c3cccc(O)c3)on2)COC1` the value was -3.325%; for `CCn1nc(C)c2nnn(CC(=O)Nc3cccc(Cl)c3)c(=O)c21`, -0.8024%. For `CO[C@H]1C[C@@H](O)C12CCN(CCOc1ccc(Cl)cc1)CC2` the value was 86.28%; for `CCn1cc(CN2CCCC(c3[nH]ncc3S(C)(=O)=O)C2)cn1` (configuration not stated), 1.783%. The same measure for `F[C@@H]1CN(Cc2ccccc2)C[C@@H]1OCc1nc2cnccc2[nH]1`: -3.935%; for `CC[C@@]1(O)CCN(c2ncc(Cl)cc2C(F)(F)F)C[C@H]1O`: -3.293%; for `O=C(CN(Cc1cccs1)C1CCS(=O)(=O)C1)NCCc1cccs1` (configuration not stated): 4.084%. Take `Cc1ccccc1-n1ccnc1S(=O)(=O)Cc1nsc(N(C)C)n1`: the “Percent Effect” value came to 22.74%. The same measure for `NC(=O)C1CCN(C(C(=O)O)c2ccc(Cl)c(C(F)(F)F)c2)CC1` (configuration not stated): -1.554%; for `CC1=C(C#N)C(=O)NC(=O)/C1=C\c1c(C)nn(-c2ccc(Cl)cc2)c1O`: 109.3%; for `CCOCC1CN(C(=O)c2cc(C)oc2C)Cc2c1cnn2C.O=C(O)C(F)(F)F` (configuration not stated): 4.422%.

For `CN(c1ccc2ccccc2c1)S(=O)(=O)c1cc(C(=O)O)cs1`, the “Percent Effect” value is 28.59%. For `Cc1ccc(CN(C)C(=O)C(C)n2cncn2)o1` (configuration not stated) the value was -9.156%. The same measure for `COc1ccc(CN2CCCCC2c2n[nH]cc2-c2cc(C)no2)cc1.Cl` (configuration not stated): 84.19%; for `CCC[C@H]1CN(S(=O)(=O)c2c(C)noc2C)C[C@@H]1N`: -20.84%. Turning to `COCCNS(=O)(=O)c1cccc2c1CN(C(=O)c1ccoc1)CC2`, the “Percent Effect” value is -4.296%. For `CCC(=O)N1CCN(c2cc(N(C)C)cnn2)CC1` the value was 6.449%; for `CC(C)N1[C@H](Cn2cncn2)C[C@@H]2CN(Cc3nccn3C)CC[C@@H]21.O=C(O)C(F)(F)F.O=C(O)C(F)(F)F.O=C(O)C(F)(F)F`, 2.762%; for `CC(C(=O)N1CCCCCC1)N1CCN(Cc2nccn2C)CC1` (configuration not stated), 103.6%.

In the case of `COC(=O)c1cccc(C(=O)N2CCCCC2CCn2ccnc2C)c1` (configuration not stated), the “Percent Effect” value amounted to -0.7359%. As to `CN(Cc1ccc([S+](C)[O-])cc1)c1cncc(Cl)n1` (configuration not stated), the “Percent Effect” value is -12.95%.

Consider `O=C(Nc1ccc(F)cc1)N(CCC(F)(F)F)C[C@H](O)CO`, for which the “Percent Effect” value is -0.3648%. The same measure for `CCn1c(C2CCN(C(=O)COCC(F)(F)C(F)F)CC2)n[nH]c1=O`: 14.31%; for `N#Cc1cccc(N2CCOCC3(CCCN(C(=O)NC4CC4)C3)C2)c1` (configuration not stated): 10.86%. The same measure for `O=C(Cn1cccc2cc(-c3ccc(F)cc3)nc1-2)N1CCC(O)CC1`: 121.3%; for `COCC(=O)N1CCC(c2cc(-c3ccc(N)nc3)cc(C)n2)CC1`: 134.8%; for `CCOC(=O)CCNC(=O)N1CCCC(CNC(=O)c2cccs2)C1` (configuration not stated): -0.8406%. The same measure for `Cn1cc(C(NCc2ccc(F)cc2)c2cccc(F)c2)cn1` (configuration not stated): -2.157%; for `CCc1n[nH]c(C2CN(Cc3csc(COC)n3)CCO2)n1` (configuration not stated): 0.7556%; for `O=C(CC1CCN(c2ncnc3cccc(F)c23)CC1)N1CCCC1`: 7.525%.

Take `CC(C)C(C)(O)CNc1cccc(F)c1C#N` (configuration not stated): the “Percent Effect” value worked out at 29.17%.

In the case of `COCC(O)CN1CCC(=O)N(Cc2ccco2)Cc2ccccc21` (configuration not stated), the “Percent Effect” value was 86.65%. The same measure for `CN1CCCN(C(=O)c2nc3sccn3c2-c2ncc[nH]2)CC1`: 108%; for `Cn1cc(C2=NOC(C(=O)NC3(c4ccccc4F)CCCC3)C2)cn1` (configuration not stated): 111.1%; for `NS(=O)(=O)N1CCc2ccc(NC(=O)CC(F)(F)F)cc21`: -10.92%.

On to `Cc1csc(CNC(=O)N(C)Cc2ccc3c(c2)OCO3)n1`, for which the “Percent Effect” value worked out at -4.172%. Regarding `COCCc1nc(CSc2ccncc2)n(C)n1`, the “Percent Effect” value is given as -10.21%. For `CN1CCC(NC(=O)CCCc2cc(Cl)sc2Cl)C1=O` (configuration not stated) the value was -5.326%; for `O=C1CN(C(=O)C2CCCOC2)CCN1Cc1ccc(Cl)cc1` (configuration not stated), -1.465%.

Take `COc1ccc(C2CCCCCN2S(=O)(=O)N(C)C)cc1` (configuration not stated): the “Percent Effect” value is -32.58%. In the case of `CCn1cc(NC(=O)c2cccc(CN3C[C@@H](C)O[C@@H](C)C3)c2)nn1`, the “Percent Effect” value worked out at 90.95%. For `COC(C)(C)C(=O)N[C@H]1CN(c2ncccc2C(N)=O)C[C@@H]1C(C)C` the value was 2.672%; for `CCCc1cnc(C)nc1NC(C)Cc1cnccn1` (configuration not stated), -13.48%.

`c1cnc(-c2nc(CNCCn3cccn3)cs2)nc1`: the “Percent Effect” value is listed as -8.125%. The same measure for `NC(=O)CN(C(=O)Cc1cccc(C(F)(F)F)c1)C1CCCC1`: 0.7845%; for `Cc1cc(S(=O)(=O)N2CC[C@@H](O)C2)c(Cl)cc1F`: 1.456%; for `Cc1ccc(C(N)=O)c(N2C[C@H]3OC(=O)N(C4CCCC4)[C@H]3C2)n1`: 112.7%.

`CN(C)S(=O)(=O)N1CCCC1CC(=O)c1cccs1` (configuration not stated): the “Percent Effect” value was -13.45%.

The values above are taken from ChEMBL document CHEMBL3988442, “University of Dundee, Small-Polar-MMV Screening Library” (2021).
